# Source: PubChem BioAssay (National Center for Advancing Translational Sciences (NCATS))
# Most compounds without a hit are left out; they make up all but 5.7% or so of the library.
# HP1b chromo inh = HTS for Inhibitors of HP1-beta Chromodomain Interactions with Methylated Histone Tails | Chromobox protein homolog 1 (Homo sapiens), P83916 | Potency, µM (top dose mostly 114 µM), without a hit: at the top dose activity change, negative = inhibition, most hits filed as inhibitors | 0.56% of 390,000 active | AlphaScreen HP1-beta / biotin-H3K9me3 peptide binding; further: potency means the concentration at half of the fitted maximal effect; nearly all actives have a fitted effect of over 70% in size
# Target sequence (P83916 whole entry, looked up): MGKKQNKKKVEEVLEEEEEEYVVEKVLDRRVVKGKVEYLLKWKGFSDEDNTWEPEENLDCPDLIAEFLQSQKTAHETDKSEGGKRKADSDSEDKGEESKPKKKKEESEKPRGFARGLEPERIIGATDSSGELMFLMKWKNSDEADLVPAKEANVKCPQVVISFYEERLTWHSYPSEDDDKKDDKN
#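 HP1-beta protein (50 nM final) preincubated 30 min at room temperature with biotinylated H3(1-18)K9me3 peptide (50 nM) in PBS pH 7.4, 0.01% Tween-20, then compound added for 30 min. AlphaScreen streptavidin donor/nickel chelate acceptor beads (10 ug/mL final), 30 min dark, luminescence read.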
# JMJD2E inh = qHTS Assay for Inhibitors of Human Jumonji Domain Containing 2E (JMJD2E); Lysine-specific demethylase 4E (Homo sapiens), B2RXH2; JMJD2E catalytic domain, FDH-coupled NADH fluorescence (FDH is formaldehyde dehydrogenase); Potency, µM (highest dose often 57.1 µM), for inactives: at the top dose activity change, negative = inhibition, most hits filed as inhibitors; 1.6% of 230,000 active; AID 2147, 2009; active means well fitted inhibition curve with a large enough effect, not every such curve was filed as active; inconclusive means small, poorly fitted or top-dose-only effect, or another doubt; inactive means no such curve, though single readings can be large or run the other way;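 further: potency means the concentration at half of the fitted maximal effect; 0% = wells with enzyme and -100% = buffer wells without enzyme; nearly all actives have a fitted effect of over 50% in size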
# Target sequence (B2RXH2 1-337 limits assumed): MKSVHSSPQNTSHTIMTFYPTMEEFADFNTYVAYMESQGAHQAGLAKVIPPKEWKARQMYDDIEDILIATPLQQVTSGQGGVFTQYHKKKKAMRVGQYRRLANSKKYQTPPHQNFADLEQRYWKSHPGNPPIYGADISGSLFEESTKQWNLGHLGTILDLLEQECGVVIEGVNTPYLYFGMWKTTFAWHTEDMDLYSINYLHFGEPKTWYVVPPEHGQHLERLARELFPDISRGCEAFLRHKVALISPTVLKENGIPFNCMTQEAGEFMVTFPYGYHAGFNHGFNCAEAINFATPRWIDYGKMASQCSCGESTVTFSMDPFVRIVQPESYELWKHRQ
# BAZ2B block = qHTS Assay for Inhibitors of BAZ2B. Potency, µM (highest dose often 114 µM), for the others: top-dose activity change, negative = inhibition, actives largely listed as inhibitors. Bromodomain adjacent to zinc finger domain protein 2B (Homo sapiens), Q9UIF8. AlphaScreen BAZ2B-H3K14Ac peptide displacement. 4.4% of 360,000 active. AID 504333, 2011; further: potency means the concentration at half of the fitted maximal effect; on the % scale 0 is the no-effect control and ±100 the full control effect; nearly all actives have a fitted effect of over 60% in size
#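 Complex of BAZ2B and biotin-H3K14Ac (50 nM apiece) forms over 30 min at RT, then faces library compounds up to 110 uM for another 30 min; AlphaScreen beads added, 20 min dark incubation, luminescence read.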
# JMJD2A Tudor inh = qHTS Assay for Inhibitors of JMJD2A-Tudor Domain; AlphaScreen JMJD2A-Tudor / H3K4me3 peptide binding; Potency, µM (series often up to 114 µM), without a hit: at the top dose activity change, negative = inhibition, usual class: inhibitors; 4.4% of 390,000 active; AID 504339, 2011; further: potency means the concentration at half of the fitted maximal effect; on the % scale 0 is the no-effect control and ±100 the full control effect; nearly all actives have a fitted effect of over 50% in size
# PI5P4Ka inh = qHTS for Inhibitors of phosphatidylinositol 5-phosphate 4-kinase (PI5P4K). PI5P4Kalpha enzyme, ADP-Glo luminescence, 60 min; hits give low values. max response, %. 1.2% of 330,000 active. AID 652105, 2013; active means max response of -50% or lower; inconclusive means between -30% and -50%; inactive means -30% or higher; further: value at the top dose of about 77 µM; on the % scale 0 is the no-effect control and ±100 the full control effect
#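 ADP-Glo luminescence end-point after a 60 min room-temperature kinase reaction. PI5P4Kalpha and substrate in HEPES pH 7.4 buffer with EGTA, 0.1% CHAPS and 5% DMSO; ATP at 5 microM final.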
# L3MBTL1 block = qHTS Assay for the Inhibitors of L3MBTL1. AID 485360, 2010. 0.66% of 230,000 active. AlphaScreen L3MBTL1–H3K9me1 peptide binding. Potency, µM (titrated, usually from 57.1 µM), for the others: at the top dose activity, negative = inhibition, usual class: inhibitors; further: potency means the concentration at half of the fitted maximal effect; on the % scale 0 is the no-effect control and ±100 the full control effect; nearly all actives have a fitted effect of over 60% in size
#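 AlphaScreen assay: L3MBTL1 (50 nM final) was preincubated 30 min at room temperature with biotinylated H3(1-15)K9me1 peptide (75 nM final), then 30 min with library compounds; streptavidin donor and nickel chelate acceptor beads (10 ug/mL final) added, 30 min dark.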
# * hit, by the source's call; i = inactive; u = inconclusive; x = not tested or not shown; ! = not confirmed by another sample; [ ] = remark or other dose. Unless noted, the call rests on the fitted dose curve; in most records, active means well fitted inhibition curve with a large enough effect; inconclusive means small, poorly fitted or top-dose-only effect; inactive means no such curve, though single readings can be large or run the other way.
SMILES,HP1b chromo inh,JMJD2E inh,BAZ2B block,JMJD2A Tudor inh,PI5P4Ka inh,L3MBTL1 block
CCN(CC)CCCN1C(=O)C(O)=C(C(=O)c2cc3ccccc3o2)C1c1ccccn1 (configuration not stated),-3%,3%,-26%,1%[11.4 µM],4,1%
CCCC[C@H]1C2=C3[C@@H](CC(C(=O)OC)=C[C@@H](C(=O)OC)[C@H]3C(C)(C)C2=O)n2c(=O)n(C)c(=O)n21,28%,x,x,6%,x,x
O=C(c1ccc2c(c1)N(Cc1ccccc1F)C(=O)c1ccccc1S2=O)N1CCCCC1 (configuration not stated),35%,x,-19%,-13%,x,x
Cc1cc[n+](-c2[nH]c(=O)sc2/C=N/N=C(\[O-])c2ccccc2)cc1,10%,u,50µM*,u,u,u
CCOC(=O)c1cnc2ccc(OC)cc2c1NCCc1ccccc1,172%,x,59%,97%,x,x
COc1cc(/C=C/C(=O)C2C(=O)C=C(C)OC2=O)cc(OC)c1O (configuration not stated),-2%,u,56µM*,-31%,3,-12%
Cc1cccc(/C=C/c2nc3ccccc3c(=O)[nH]2)c1,15%,i,-8%,1%,-1,5%
COc1ccc(CCN2C(=O)CN(C3CCCCCC3)C(=O)C2c2ccc(Cl)cc2)cc1OC (configuration not stated),-6%,x,-14%,-24%,x,x
CCOc1ccc(C(=O)COC(=O)Cn2[nH]c(=O)c3ccccc3c2=O)cc1,x,x,x,x,1,x
CC(=O)N(c1ccccc1C)C1CCCC1,30%,4%,5%,-3%,-8,8%
O=C(CSc1n[nH]c(-c2ccccn2)n1)Nc1cccc(Cl)c1,47%,x,5µM*,6.3µM*,-6,x
Cc1sc(NC(=O)c2ccco2)c(C(c2ccc(F)cc2)N2CCN(C)CC2)c1C (configuration not stated),u,-8%,50µM*,56µM*,4,-17%
CC(=C\c1ccccc1)/C=C1/SC(=S)N(CCCC(=O)O)C1=O,-11%,x,u,-35%,-18,x
S=c1[nH]nc(CCc2ccccc2)n1-c1ccc(Cl)cc1,-19%,-4%,-27%,u,-10,-6%
O=C(CCc1c[nH]c2ccccc12)Nc1ncccc1O,28%,x,56µM*,-36%,0,x
O=C(CCN1C(=O)c2ccccc2C1=O)Oc1ccc2ccccc2c1,45%,2%,10%,6%,-2,0%
CCNc1ccc(Br)cc(C(=O)/C=C/c2ccc(Cl)cc2Cl)c1=O,u,-17%,45µM*,45µM*,u,18µM*
O=C1NC(=Nc2ccccc2Cl)S/C1=C\c1cc([N+](=O)[O-])ccc1O,16%,x,u,u,-67*,-7%
CC(=O)Nc1ccc(S(=O)(=O)NNC(=O)c2ccc([N+](=O)[O-])cc2)cc1,3%,x,-16%,-13%,-2,-4%
COc1ccc(C2/C(=C(/O)c3ccccc3)C(=O)C(=O)N2CC(C)O)c(OC)c1 (configuration not stated),11%,4%,-25%,18µM*,2,0%
CCC(=O)c1ccc(OCC(=O)OCC(=O)N(C)CC(=O)Nc2ccc(F)cc2)cc1,18%,x,13%,-9%,-3,-1%
O=C(Nc1nnc(C2=COCCO2)o1)c1cccc([N+](=O)[O-])c1,27%,x,79µM*,-15%,1,x
CC(C)n1cnc2c(NCc3ccccc3)cc(N[C@H](C)CO)cc21,u,x,x,56µM*,-17,u
CCc1c(C(=O)Nc2ccccc2)c(C)[nH]c(=S)c1C#N,u,u,-8%,7.1µM*,x,x
COc1ccc(CCN2CC(C(=O)NCCc3ccc(C)cc3)CC2=O)cc1OC (configuration not stated),-12%,-7%,56µM*!,-35%,-15,x
SMILES,HP1b chromo inh,JMJD2E inh,BAZ2B block,JMJD2A Tudor inh,PI5P4Ka inh,L3MBTL1 block
CC1CCN(S(=O)(=O)c2cccc(-c3nnc(-c4cccnc4)o3)c2)CC1,-10%,9%,0%,28µM*,-25,x
CC(C)CCNC(=O)Nc1ccc2c(c1)N(C)C(=O)c1ccccc1S2,55%,x,u,-16%,x,x
Nc1ccc(C=C2C=Cc3ccccc32)cc1,u,x,x,35µM*,24,x
CCOC(=O)C1=C(N)n2c(s/c(=C/c3ccco3)c2=O)=C(C(=O)OC)C1c1ccco1 (configuration not stated),u,u,u,56µM*,-26,x
CN(C)c1ccc(CN(CC2CCCO2)C(=O)COc2ccc(Cl)cc2)cc1 (configuration not stated),u,x,32µM*,45µM*,x,x
O=CNC1CCCc2c1[nH]c1ccc(Cl)cc21 (configuration not stated),-13%,0%,u,56µM*,14,-7%
COc1ccccc1C1CC(c2cccs2)=Nc2ccccc2S1 (configuration not stated),1%,-2%,-35%,-34%,8,x
Cn1c(=O)[nH]c(NC2CCCCC2)c([N+](=O)[O-])c1=O,33%,4%,-2%,-6%,-13,5%
CCOc1ccc(-c2nc(S(=O)(=O)c3ccccc3)c(NC)o2)cc1,30%,x,1%,-3%,-3,x
O=C(CSc1ccc(-c2ccccn2)nn1)NCc1ccc(F)cc1,12%,-8%,3.2µM*,7.9µM*,0,x
CC1CCN(CC(=O)Nc2ccc(C(=O)N3CCCCC3)cc2)CC1,u,x,50µM*,1µM*,4,-3%
CCOC(=O)C1CCCN(C(=O)CSc2ccc(Br)cc2)C1 (configuration not stated),-12%,5%,15%,14µM*,-54*,9%
Cc1[nH]c2ccccc2c1C1=CC(=O)C=CC1=O,u,x,x,3.2µM*,-97*,x
COc1ccc(-n2cc(C(=O)NCCc3cc(OC)ccc3OC)c3ccccc3c2=O)cc1,-6%,x,u,50µM*,x,x
COc1cccc(NC(=O)Cn2c(=O)c3cccn3c3ccc(F)cc32)c1,39%,x,-12%,-8%,x,x
CCOCCOc1cc(NCc2ccccc2)c2ncn(C(C)C)c2c1,14µM*,x,x,10µM*,0,x
Cc1cc(C(=O)CSc2nc3ccccc3[nH]2)c(C)n1C,u,-2%,u,56µM*,-6,-15%
CCOC(=O)c1c(N2C(=O)Nc3cc(Cl)c(Cl)cc3N2O)sc2c1CCCCC2,u,6%,u,79µM*,u,-13%
